In the library only some 4.1% were active in any assay of this set; here they are far more common.
DAX1 inh-1: DAX1 (NR0B1) inhibition, primary screen | AID 652010 | HEK293T StAR-luciferase reporter, SF-1/DAX-1 repression relief | 370,000 tested, 1.1% active | inhibition, % at 6.8 µM;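 active = inhibition above the mean over all tested compounds plus 3 SD, cut at about 3.6% in these data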;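 also: higher inhibition means more luminescence from relief of DAX-1 repression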
hcDAF-12 act: activates DAF-12 receptor from parasite H. contortus. activation, % at 6.8 µM. HEK293 hcDAF-12 lit1-tk-luc reporter, luminescence; 0% DMSO, 100% Δ7-dafachronic acid. 370,000 tested, 1.4% active;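 active = activation above the mean of all tested compounds plus 3 SD, cut at about 5.5% in these data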
ssDAF-12 act: activates DAF-12 receptor from parasite S. stercoralis; 370,000 tested, 1% active; HEK293 ssDAF-12/GRIP1 lit1-tk-luc reporter, luminescence; % of 3 µM dafachronic acid response; activation, % at 6.8 µM;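 active = activation above the mean over all tested compounds plus 3 SD, cut at about 0.9% in these data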
DAX1 inh-2: inhibits human nuclear receptor DAX1 | P51843 | HEK293 Gal4-DAX1 luciferase reporter, luminescence | inhibition, % at 6.75 µM | 340,000 tested, 0.99% active | AID 504766;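 active = inhibition above the mean over all tested compounds plus 3 SD, cut at about 4.2% in these data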;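 also: inhibition shows as a rise in luminescence from relieved DAX1 repression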
Target sequence (P51843 207-470 limits assumed): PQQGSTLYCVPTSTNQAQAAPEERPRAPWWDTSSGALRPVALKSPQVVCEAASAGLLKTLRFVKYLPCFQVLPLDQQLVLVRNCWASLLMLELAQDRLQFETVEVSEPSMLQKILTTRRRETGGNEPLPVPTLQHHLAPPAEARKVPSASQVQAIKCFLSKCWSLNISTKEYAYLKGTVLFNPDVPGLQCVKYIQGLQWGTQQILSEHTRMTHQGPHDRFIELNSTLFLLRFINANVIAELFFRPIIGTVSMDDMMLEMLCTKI
hgDAF-12 ag: hgDAF-12 agonism, primary luciferase screen; HEK293 GAL4-hgDAF12 UAS-luciferase reporter, agonist luminescence; normalized to butyrate control; activation, % at 6.8 µM; 370,000 tested, 1.8% active;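 active = activation above a cutoff set at the mean of all screened compounds plus 3 SD, cut at about 10% in these data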
Hits are given with their value; – = inactive; · = no result shown; ! = not confirmed by another sample.

SMILES | DAX1 inh-1 | hcDAF-12 act | ssDAF-12 act | DAX1 inh-2 | hgDAF-12 ag
CC(C)(C)N1Cc2nnn(Cc3ccccc3)c2-c2cc(N3CCCCC3)ccc2S1(=O)=O | – | – | – | · | –
COc1ccc(Cc2nc(-c3cccs3)no2)cc1 | – | – | – | – | 10.9
COc1ccccc1NS(=O)(=O)c1cccc(C(=O)OCC(=O)Nc2cc(C)on2)c1 | – | – | – | – | –
CC(=O)n1cc(/C=N/NC(=O)c2ccccc2O)c2ccccc21 | – | – | – | 5.0 | –
Cc1ccc2c(=O)n3c(nc2c1)C(Cc1ccccc1)NC(=O)c1cc2ccccc2cc1-3 (stereo not given) | – | – | 1.2 | – | –
Cn1cc(C2(C)CCOc3ccccc32)c2ccccc21 (stereo not given) | – | – | – | · | –
Cc1ccc(CNC(=O)O[C@H]2CC[C@@]34CCCN3C(=O)CCC[C@H]4C2)cc1 | · | – | – | · | –
Cc1cccc(NC(=O)c2ccc3c(c2)OCCO3)n1 | · | · | · | – | ·
Cc1cc2nc(-c3ccc(SCC(=O)Nc4ccc(S(=O)(=O)N5CCCC5)cc4)nc3)[nH]c2cc1C | 3.7 | – | – | – | –
CC(=O)Nc1ccc(CNc2nc(NC(C)C)nc3cc(-c4ccccc4)sc23)cc1 | – | – | – | · | –
C=CCN1C(=O)[C@H](CC(=O)NCCC(C)C)[C@@]2(C(=O)OCC)CCCC=C12 | – | – | – | · | –
CCc1ccc(C2C3=C(CCCC3=O)OC3=C2C(=O)CCC3)cc1 | – | – | – | – | –
Cn1c(=O)n(CC(=O)O)c(=O)c2c1nc1n2CCS1 | – | – | – | 6.4! | –
S=C(NCCc1ccccn1)Nc1ccccc1Cl | – | – | – | – | –
Cc1ccc(S(=O)(=O)NCC(=O)N2CCN(c3ccccn3)CC2)cc1C | – | – | – | · | –
CC(C)c1[nH]nc2c1C(c1cccc(C(F)(F)F)c1)N(Cc1ccccc1)C2=O (stereo not given) | – | – | – | · | –
Cc1ccccc1N=C1NC(=O)/C(=C/c2cccnc2)S1 | – | – | 1.9 | – | –
Cc1nc2ccc(NC(=O)c3ccccc3)cc2s1 | – | – | – | – | 11.2
C=CCn1c(NCc2ccccc2)nc2ccccc21 | – | – | – | 7.1 | –
Nc1c(C(=O)N/N=C/c2cccnc2)oc2nc(-c3ccco3)cc(-c3ccco3)c12 | – | – | 0.9 | · | –
CS(=O)(=O)N(CC(=O)N1CCOCC1)c1ccc(Cl)cc1 | – | 6.0 | – | – | –
Cc1nc(SCC(=O)c2cc3ccccc3oc2=O)c(C#N)c(C)c1C(=O)Nc1ccccc1 | – | – | 1.1 | · | –
Cc1ccc(C(=O)NCC(=O)OC(C)C(=O)Nc2ccccc2[N+](=O)[O-])s1 (stereo not given) | 3.6 | – | – | – | –
CC(C)(C)c1ccc(S(=O)(=O)N2CCCC(C(=O)NCCN3CCC(Cc4ccccc4)CC3)C2)cc1 (stereo not given) | – | – | – | · | –
O=C(c1cc2cc(F)ccc2[nH]1)N1CCC(Cc2ccccc2)CC1 | – | – | 0.9 | – | –
SMILES | DAX1 inh-1 | hcDAF-12 act | ssDAF-12 act | DAX1 inh-2 | hgDAF-12 ag
CCN(Cc1ccccc1)S(=O)(=O)c1cn(C)cn1 | – | – | – | – | 13
O=C(Nc1cccc(Cl)c1)NC1CC2CCC(C1)N2Cc1cccs1 (stereo not given) | – | – | – | 4.6 | –
O=C(NC1CCCCN(Cc2cccc(C(F)(F)F)c2)C1=O)c1ccc(COc2ccccc2)cc1 (stereo not given) | – | – | – | · | –
CC(C)C[C@H]1COc2cc(Br)ccc2S(=O)(=O)N1Cc1cn(Cc2ccc(Br)cc2)nn1 | – | – | – | · | –
c1coc(-c2nnc(-c3ccc4c(c3)OCO4)o2)c1 | 3.7 | – | – | · | 12.8
CCOc1ccc(-n2c(COc3ccccc3)nnc2SCc2nc3ccccc3[nH]2)cc1 | – | – | – | · | –
CCN(C(=O)COC(=O)c1ccc(Sc2ncn[nH]2)c([N+](=O)[O-])c1)c1ccccc1C | – | – | – | · | –
O=C(NC(=S)Nc1ccc(CN2CCOCC2)cc1)c1cc2ccccc2o1 | – | – | – | – | –
CSc1nnc(CCNC(=O)OC(C)(C)C)o1 | – | – | – | 4.5 | –
O=C(Nc1ccc(F)cc1)OCc1cn(Cc2cc(F)cc(F)c2)nn1 | – | – | – | · | –
Cc1cc(N/N=C/c2c[nH]c3ccccc23)c2ccccc2n1 | – | – | – | – | –
COc1ccc(CSc2nnc(SCC(=O)Nc3ccc(S(N)(=O)=O)cc3)s2)cc1 | – | – | – | · | –
COc1cc(/C=C2\Oc3cc(O)ccc3C2=O)ccc1O | 4.3 | – | – | 7.4 | –
CCc1nc(SC)[nH]c(=O)c1C | – | – | – | – | –
CC(O)CNC(=O)C1CCN(Cc2ccc(OCc3ccccc3)cc2)CC1 (stereo not given) | – | – | – | – | –
Cc1occc1-c1nnc(SCC(=O)N[C@@H]2CCc3ccccc32)n1-c1ccccc1 | – | – | – | · | –
C=C(C)[C@@H]1CC2=C(OC)C(CC=C(C)C)(CC=C(C)C)C(=O)C(C(=O)c3ccccc3)=C2O1 | – | – | – | · | –
CCN(CC)c1nc(C)nc2c1nnn2Cc1ccccc1 | – | – | – | · | –
N#C/C(=C/c1ccc(N2CCCCC2)o1)C(=O)Nc1ccc(Cl)cc1 | – | – | – | – | 11
CCC(=O)NC(=S)Nc1cccc(NC(=O)c2ccco2)c1 | – | – | – | – | –
COc1ccc(C(=O)C2(C(=O)NCc3ccccc3)CC(c3ccccc3C(F)(F)F)=NO2)cc1 (stereo not given) | – | – | – | · | –
CN(CC(=O)Nc1ccccc1C(F)(F)F)C(=O)c1ccc(N2C(=O)CCC2=O)cc1 | – | – | – | 4.5 | –
CSCCC(NS(=O)(=O)c1ccc2c(c1)oc(=O)n2C)C(=O)NC1CCC(C)CC1 (stereo not given) | 3.7 | – | – | – | –
Cn1c2c(c(=O)n(C)c1=O)NC1(N2)C(=O)Nc2ccccc21 (stereo not given) | – | – | 0.9 | – | –
O=C(O)Cc1sc(Nc2ccc(F)cc2)nc1-c1cccs1 | – | – | – | – | 15
CC(=O)CC[C@@H]1CC[C@]2(CCCN(C(=O)c3ccc4ccccc4n3)C2)O1 | – | – | – | · | –
COc1ccc(/C=C/C(=O)NCCc2nc3ccccc3[nH]2)cc1 | – | – | 1.1 | · | –
COC(=O)[C@H](C(C)C)N(Cc1cn(Cc2ccccc2)nn1)S(=O)(=O)c1ccccc1Br | – | – | – | · | –
